# Compound activity deposited in PubChem BioAssay by National Center for Advancing Translational Sciences (NCATS).
# HEK cytotox: kills HEK 293 cells; HEK 293 viability, ATP luminescence (CellTiter-Glo), 48-72 h; actives 6.6% (n = 94,000); Potency, µM (titrated, usually from 115 µM), without a hit: at the top dose activity change, negative = cytotoxicity, most hits filed as inhibitors; also: nearly all actives have a fitted effect of over 60% in size
#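 Viability of HEK 293 cells, plated at 250 cells/well, was judged by cellular ATP after compound treatment for 48 or 72 hr. Luminescence was imaged 10 min after CellTiter-Glo addition at room temperature.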
# NPR1 antag: antagonists of human natriuretic peptide receptor Npr1; AID 1347048; P16066; Potency, µM (doses to about 46.3 µM), for the others: top-dose activity change, negative = inhibition, usual class: inhibitors; HEK293 hNpr1 GloSensor cGMP, ANP-stimulated luminescence; actives 1.6% (n = 76,000); calls by dose curve; also: nearly all actives have a fitted effect of over 60% in size
#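 Compound pre-incubated 30 min at room temperature on GloSensor-loaded HEK293 cells stably carrying hNpr1 and the pGS-40F cGMP biosensor. Stimulation uses hNppA at 0.1 nM final; luminescence is taken at baseline and 20 min post-agonist.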
# Luciferase inh: inhibitors of firefly (Photinus pyralis) luciferase. actives 2.5% (n = 76,000). purified P. pyralis luciferase, luminescence, biochemical. P08659. Potency, µM (top dose mostly 115 µM), most hits filed as inhibitors. AID 1347043; also: nearly all actives have a fitted effect of over 65% in size
# Target sequence (P08659 whole entry, looked up): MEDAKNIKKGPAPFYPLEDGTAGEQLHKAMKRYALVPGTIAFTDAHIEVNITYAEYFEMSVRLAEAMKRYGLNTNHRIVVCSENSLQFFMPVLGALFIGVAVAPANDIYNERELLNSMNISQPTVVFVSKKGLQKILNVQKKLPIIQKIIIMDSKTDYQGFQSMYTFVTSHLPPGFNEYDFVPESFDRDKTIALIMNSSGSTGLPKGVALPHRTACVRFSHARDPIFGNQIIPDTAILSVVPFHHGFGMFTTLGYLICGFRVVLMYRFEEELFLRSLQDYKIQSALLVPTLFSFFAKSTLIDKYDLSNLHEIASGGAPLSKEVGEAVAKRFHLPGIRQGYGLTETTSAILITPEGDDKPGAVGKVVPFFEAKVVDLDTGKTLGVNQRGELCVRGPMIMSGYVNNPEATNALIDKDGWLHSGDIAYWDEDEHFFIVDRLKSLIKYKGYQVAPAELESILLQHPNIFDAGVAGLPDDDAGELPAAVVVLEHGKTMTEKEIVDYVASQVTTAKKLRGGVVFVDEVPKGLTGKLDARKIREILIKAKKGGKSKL
#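 Cell-free enzyme assay, 10nM P. pyralis luciferase, luciferin and ATP each at 10uM. Inhibition profiled over a 6-point titration, read as luminescence.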
# GPT2 inhibitor: GPT2 alanine aminotransferase inhibition. Q8TD30. Recombinant GPT2, coupled pyruvate oxidase/HRP Amplex Red fluorescence. Potency, µM (titrated, usually from 57.7 µM), without a hit: top-dose activity change, negative = inhibition, hits mostly inhibitors. actives 0.25% (n = 100,000). AID 1671188; also: nearly all actives have a fitted effect of over 60% in size
#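 Recombinant GPT2 (10ng/uL) with 250uM a-KG and 2mM L-alanine, 30 min at room temperature, in HEPES pH 7.5 buffer. Pyruvate detected by pyruvate oxidase/HRP/Amplex Red fluorescence after 30 min in the dark; AOA (50uM) as positive control.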
# 3T3 cytotox: NIH 3T3 cell cytotoxicity; NIH 3T3 viability, CellTiter-Glo ATP luminescence, 48-72 h; Potency, µM (highest dose often 96.7 µM), for the others: top-dose activity change, negative = cytotoxicity, usual class: inhibitors; actives 4.3% (n = 94,000); also: nearly all actives have a fitted effect of over 55% in size
#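 NIH 3T3 cells at 400 cells/well received 23 nL of compound by pintool and were incubated 48 or 72 h at 37 °C. Viability was read as ATP-coupled CellTiter-Glo luminescence.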
# The depositor's hits bear a star; i = inactive; ? = inconclusive; / = no result given; [ ] = remark or other dose. Sampled rows, rich in hits. Any-hit rate of the full collection: about 10%. Unless noted, calls follow the shape of the dose curve; as a rule, active = well fitted curve in the direction sought with a large enough effect; inconclusive = small, poorly fitted or top-dose-only effect, or another doubt; inactive = no such curve, though single readings can be large; an effect the other way counts as inactive or inconclusive. % is scaled to controls: 0 for no effect and ±100 for the full control effect; potency is read from the fitted curve at half-maximal effect.
SMILES,HEK cytotox,NPR1 antag,Luciferase inh,GPT2 inhibitor,3T3 cytotox
Cn1cccc1C(=O)N1CCC(n2cc(-c3nc(-c4ccccc4)no3)nn2)CC1,?,-20.2%,?,i,?
O=C(c1cc2ccccc2[nH]1)N1CCN(c2cc(-c3ccccc3)[nH]n2)CC1,?,-10.5%,?,i,35.5µM*
Cn1ccc2c(C(=O)NCc3cccnc3)nc(-c3ccc([S+](C)(=O)[O-])cc3)cc21,?,2.3%[70.6 µM],i,0.0%[88.5 µM],?
CN1CC(=O)N(C2CCCC2)Cc2c1ncnc2N1CCN(c2ncccn2)CC1,-24.1%,-14.1%,i,-15.4%,-20.8%
O=C(CCc1ccccc1)N1CCCC(n2cc(-c3nc(-c4ccccc4)no3)nn2)C1 (centres undefined),44.7µM*,?,?,-2.3%,?
c1ccc(COC2CCN(c3nccc(-c4cccnc4)n3)CC2)nc1,?,0.8%,i,i,?
Cc1ccc(-c2cccc(CN3CCCC3C(=O)NCc3cccc(Cl)c3)c2)cc1Cl (centres undefined),39.8µM*,/,/,/,35.5µM*
O=C(NCc1cccc(Cl)c1)C1CCCN1c1nccc(Nc2ccccc2F)n1 (centres undefined),?,/,/,4.8%,?
Cn1cc(-c2cnc(Nc3cncnc3)c3c2CCO3)cn1,-10.6%[172 µM],0.6%[70.6 µM],i,i,100µM*
CCOC(=O)C1(Cc2cccc(OC)c2)CCCN(C(=O)CSc2ccncc2)C1 (centres undefined),28.2µM*,-2.8%,i,?,-12.1%
Cc1ccc(C(=O)N2CCN(c3cc(-c4ccccc4)[nH]n3)CC2)cc1,?,?,i,1.4%,?
COc1cc2c(cc1-c1cccc(C(F)(F)F)c1)OCC(C)(C)CC2CO (centres undefined),31.6µM*,/,/,/,28.2µM*
Cc1ccccc1C(=O)N1CCN(Cc2ccccc2-c2cccnc2)CC1,?,/,/,-19.7%,?
Cc1cc(C(=O)N2CCC(Cc3ccc(C(N)=O)cc3)CC2)n(C)n1,?,1.4%,i,?,-21.8%
C[C@H]1[C@@H]2[C@@H](O)C([C@H](C)C(=O)N(C)Cc3ccccc3)CC[C@@]2(C)CC[C@@H]1NC(=O)Cc1ccccc1 (some centres undefined),?,-4.1%,i,-11.8%,-21.3%
Cc1ccc(C(=O)NC2CCN(c3ccnc4ccnn34)C2)cc1 (centres undefined),63.1µM*,/,/,0.7%[88.5 µM],?
CC(=O)N1CCN(C(=O)c2ccc3nnc(CC4CC4)n3c2)CC1,-2.6%[172 µM],/,/,i,0.5%[138 µM]
CNC(=O)c1cc2cc(-c3c(C)noc3C)nc(-c3cccnc3)c2o1,?,-11.1%[70.6 µM],i,-2.8%[88.5 µM],?
CC(C)Nc1ncnc2c1CN(C1CCCC1)C(=O)CN2C,-9.5%[172 µM],/,/,i,-16.5%[138 µM]
O=C(NCc1cccs1)c1cc(Br)cn2ccnc12,?,14.8%[70.6 µM],?,0.0%[88.5 µM],?
COc1ccc(-c2cc(C(=O)N3CCN(Cc4ccccc4)CC3)c3cnn(C)c3n2)cc1,35.5µM*,/,/,/,?
Cn1c(CNC(=O)C2(C)CCCCC(=O)N2)nc2ccccc21 (centres undefined),44.7µM*,-11.4%,i,-4.8%,39.8µM*
COc1ccc(C(=O)NC2CCN(c3cc(-c4ccc(Cl)cc4)[nH]n3)C2)c(OC)c1 (centres undefined),44.7µM*,-26.7%,i,?,35.5µM*
O=C(CN1CCCC1)N[C@H]1CC[C@H](Nc2nccc(-c3cccnc3)n2)C1,44.7µM*,1.9%,i,3.8%,?
O=C1CC(c2ccccc2)N(C(=O)CNC(=O)CN2CCCCCC2)CCCCCN1 (centres undefined),-16.6%,-8.3%,i,-3.5%,-7.0%
COc1cccc(-c2nn(-c3ccccc3)c(OC(C)=O)c2-c2ccc(NC(=O)C3CCCC3)cc2)c1,?,-17.2%,i,7.08µM*,?
Cc1ccccc1-c1cc(C(=O)NCCc2cnc[nH]2)c2c(c1)N(C)CCO2,?,-2.7%[70.6 µM],i,i,100µM*
